Test results from PubChem BioAssay (NCATS).
Records with an inconclusive call do not appear. The source made the active and inactive calls. Calls follow the shape of the dose curve; as a rule, active = well fitted inhibition curve with a large enough effect; inconclusive = small, poorly fitted or top-dose-only effect; inactive = flat fitted curve, though single readings scatter.

Tests used:
Assay in all cases: qHTS profiling for inhibitors of Plasmodium falciparum proliferation (AID 504749); also: nearly all actives have a fitted effect of over 60% in size
Settings in all cases: P. falciparum in erythrocytes, SYBR Green DNA, 72 h; series mostly up to 28.7 µM
CP194 = test system: CP194
Procedure, shortened: (§1)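 Readout was DNA-dye fluorescence from lysed cultures, ex 485/em 535 nm. Parasitized red cells had grown 72 h with compound; data scaled between 0.29 uM artemisinin and DMSO wells and corrected using vehicle-only plates.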

CP201 = test system: CP201
Procedure, shortened: as §1

CP203 = test system: CP203
Procedure, shortened: as §1

CP211 = test system: CP211
Procedure, shortened: as §1

CP215 = test system: CP215
Procedure, shortened: as §1

CP217 = test system: CP217
Procedure, shortened: as §1

CP237 = test system: CP237
Procedure, shortened: as §1

CP238 = test system: CP238
Procedure, shortened: as §1

CP247 = test system: CP247
Procedure, shortened: as §1

CP250 = test system: CP250
Procedure, shortened: as §1

CP252 = test system: CP252
Procedure, shortened: as §1

CP256 = test system: CP256
Procedure, shortened: as §1

CP265 = test system: CP265
Procedure, shortened: as §1

CP266 = test system: CP266
Procedure, shortened: as §1

CP268 = test system: CP268
Procedure, shortened: as §1

CP269 = test system: CP269
Procedure, shortened: as §1

CP286 = test system: CP286
Procedure, shortened: as §1

CP291 = test system: CP291
Procedure, shortened: as §1

CP262 = test system: CP262
Procedure, shortened: as §1

CP260 = test system: CP260
Procedure, shortened: as §1

Measured: Potency

Cc1nc(NS(=O)(=O)c2ccc(N)cc2)nc(C)c1Br
inactive: CP194 | CP201 | CP203 | CP211 | CP215 | CP217 | CP237 | CP238 | CP247 | CP250 | CP252 | CP256 | CP265 | CP266 | CP268 | CP269 | CP286 | CP291

Cc1cccc(Nc2ncccc2C(=O)O)c1C
inactive: CP194 | CP201 | CP203 | CP211 | CP215 | CP217 | CP237 | CP238 | CP247 | CP250 | CP252 | CP256 | CP262 | CP265 | CP266 | CP268 | CP269 | CP286 | CP291

C[Si](C)(C)O[Si](C)(C)C
inactive: CP194 | CP201 | CP203 | CP211 | CP215 | CP217 | CP237 | CP238 | CP247 | CP250 | CP252 | CP256 | CP260 | CP265 | CP268 | CP269 | CP286 | CP291

CC(C)CCCCCCc1ccc(O)cc1
inactive: CP194 | CP201 | CP203 | CP211 | CP215 | CP217 | CP237 | CP238 | CP250 | CP252 | CP256 | CP260 | CP262 | CP265 | CP266 | CP268 | CP269 | CP286 | CP291

O[C@@H]([C@H](O)[C@H](O)CBr)[C@H](O)CBr
inactive: CP194 | CP201 | CP203 | CP211 | CP215 | CP217 | CP237 | CP238 | CP247 | CP250 | CP252 | CP260 | CP262 | CP265 | CP266 | CP268 | CP269 | CP286 | CP291

CCCCCc1ccc(C)cc1O
inactive: CP194 | CP201 | CP203 | CP211 | CP215 | CP217 | CP237 | CP238 | CP250 | CP252 | CP256 | CP260 | CP262 | CP265 | CP266 | CP268 | CP269 | CP286 | CP291

CC(C)NCC(O)COc1ccccc1-n1cccc1 (stereo unspecified)
inactive: CP194 | CP201 | CP203 | CP211 | CP215 | CP217 | CP238 | CP247 | CP250 | CP252 | CP256 | CP262 | CP265 | CP266 | CP268 | CP269 | CP286 | CP291

COc1ccc2nc(NC(=O)Nc3ccccc3)sc2c1
inactive: CP194 | CP201 | CP217 | CP237 | CP238 | CP250 | CP252 | CP256 | CP260 | CP262 | CP265 | CP266 | CP268 | CP286

CC(=O)Nc1ccc(NC(=S)NC(=O)c2ccc(C(C)(C)C)cc2)cc1
inactive: CP194 | CP201 | CP203 | CP211 | CP215 | CP217 | CP238 | CP247 | CP250 | CP252 | CP256 | CP262 | CP266 | CP268 | CP269 | CP291

C[C@H](CCCC(C)(C)O)[C@H]1CC[C@H]2[C@@H]3CC=C4C[C@@H](O)CC[C@]4(C)[C@H]3CC[C@]12C
inactive: CP194 | CP201 | CP203 | CP211 | CP215 | CP217 | CP238 | CP247 | CP252 | CP256 | CP260 | CP262 | CP265 | CP266 | CP268 | CP269 | CP286 | CP291

CCCCO
inactive: CP194 | CP201 | CP203 | CP211 | CP217 | CP237 | CP238 | CP247 | CP250 | CP252 | CP256 | CP260 | CP262 | CP265 | CP268 | CP269 | CP286 | CP291
